Reference: PubChem BioAssay AID1903 (Southern Research Specialized Biocontainment Screening …, 2009)
About 1,200 (0.39%) of roughly 310,000 compounds were called active. No rule for the calls is given here. These entries were drawn from the full list. Results with a measured potency or affinity are listed apart.

Target: Large T antigen (Simian virus 40) (UniProt P03070)
Assay: SV40 large T antigen inhibitors, biochemical (AID 1903)
Conditions: SV40 large T antigen ATPase/helicase inhibition assay; at 20 µM; stronger effect = higher value

Chain of Large T antigen (Simian virus 40) (P03070 whole entry, looked up): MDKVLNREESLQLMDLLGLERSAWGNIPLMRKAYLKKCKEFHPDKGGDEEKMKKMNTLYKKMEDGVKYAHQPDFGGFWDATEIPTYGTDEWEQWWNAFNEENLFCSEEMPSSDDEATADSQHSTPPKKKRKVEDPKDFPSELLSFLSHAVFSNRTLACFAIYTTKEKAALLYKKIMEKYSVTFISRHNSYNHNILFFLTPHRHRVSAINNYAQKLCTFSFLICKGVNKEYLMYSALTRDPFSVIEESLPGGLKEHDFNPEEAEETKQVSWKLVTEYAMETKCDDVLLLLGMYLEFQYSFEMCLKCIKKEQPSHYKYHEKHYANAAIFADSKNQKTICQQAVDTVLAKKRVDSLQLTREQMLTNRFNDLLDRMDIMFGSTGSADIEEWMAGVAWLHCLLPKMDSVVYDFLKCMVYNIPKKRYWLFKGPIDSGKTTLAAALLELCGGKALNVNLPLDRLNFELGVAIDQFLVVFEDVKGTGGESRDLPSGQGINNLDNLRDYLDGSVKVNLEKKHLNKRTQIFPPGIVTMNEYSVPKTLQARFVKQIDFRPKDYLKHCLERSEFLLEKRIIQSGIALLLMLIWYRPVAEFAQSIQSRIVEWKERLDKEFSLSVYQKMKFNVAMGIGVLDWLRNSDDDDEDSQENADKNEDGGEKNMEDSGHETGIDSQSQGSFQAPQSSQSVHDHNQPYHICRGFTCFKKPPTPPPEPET

inhibition, inactive:
COc1cc2c(cc1NC(=S)Nc1cccc3ccccc13)oc1ccccc12 29.9%, CNC(=S)Nc1cc2oc3ccccc3c2cc1OC 18.4%, CN(C)/C=C(\C#N)C(N)=C(C#N)C#N -3.37%, N#CC(=Cc1ccc(O)cc1)C(N)=C(C#N)C#N 8.06%, O=C(N/N=C/C1CC=CCC1)c1cc(Br)ccc1O (stereo not given) 1.73%, C=C1C(=O)O[C@@H]2C[C@@H](C)[C@@H]3C=CC(=O)[C@@]3(C)[C@@H](OC(C)=O)[C@H]12 35.6%, CC(=O)O[C@@H]1[C@H]2[C@@H](C[C@@H](C)[C@@H]3C=CC(=O)[C@@]13C)OC(=O)[C@@H]2C 11.5%, CCOc1cc(/C=C(\C#N)C(N)=O)ccc1OCc1c(C)no[n+]1[O-] 10.9%, COc1ccccc1Oc1ccc(NC(=O)c2ccc(Cl)cc2)cc1 6.92%, CS(=O)(=O)c1ccc(N)cc1 -0.19%, CS(=O)(=O)c1ccc2nc(N)sc2c1 0.3%, CC(C)OC(=O)NC(Nc1ccccc1C(=O)O)(C(F)(F)F)C(F)(F)F 6.18%, Cc1ccc(C(=O)N[C@H](C(=O)Nc2sccc2C(N)=O)C(C)C)cc1 -5.98%, COc1ccc(OCc2nn3c(-c4cccc(OC)c4)nnc3s2)cc1 8.77%, O=C(O)c1ccc(/C=C2\SC(=S)N(Nc3ccccc3)C2=O)cc1 32.2%, O=C1/C(=C/c2cccnc2)SC(=S)N1Nc1ccccc1 29.5%, CC(/C=N/NC(=O)c1sc(N)nc1C)=C\c1ccccc1 17.8%, Cc1ccc(-c2ccc(/C=C3/NC(=O)NC3=O)o2)cc1[N+](=O)[O-] 28.5%, NS(=O)(=O)c1ccc(-c2ccc(/C=C3\C(=O)Nc4cc(Cl)ccc43)o2)cc1 -8.34%, Cc1cc(C(=O)O)ccc1-c1ccc(/C=C2\NC(=O)N(Cc3ccc(F)cc3)C2=O)o1 37.5%, CC1=C(C#N)C(=O)NC(=O)/C1=C\c1ccc(-c2cc(C)c(C)cc2[N+](=O)[O-])o1 17.5%, CC1=C(C#N)C(=O)NC(=O)/C1=C\c1ccc(-c2ccc(C)cc2[N+](=O)[O-])o1 33.3%, O=[N+]([O-])c1ccccc1-c1ccc(/C=N/n2cnnc2)o1 14.3%, O=C(COc1cccc(NC(=O)c2ccccc2)c1)c1ccccc1 5.06%, CCN(C(=O)CN1CCOCC1)c1c(N)n(Cc2ccccc2)c(=O)[nH]c1=O 7.23%, Cc1ccc(S(=O)(=O)NCCNC(=O)CN2CCCC2)cc1 0.78%, CC1(C)CC(=O)N(CC(=O)N2CCN(c3ncccn3)CC2)c2ccccc2S1(=O)=O -1.17%, O=C(NNc1c(Cl)cccc1Cl)c1c(F)cccc1Cl 9.15%, COC(=O)[C@@]12CCCN1[C@H](c1ccc(-c3ccc(F)cc3)cc1)[C@H]1C(=O)N(C)C(=O)[C@H]12 5.03%, Cc1ccc(S(=O)(=O)NC(=O)N(CCC#N)Cc2ccccc2)cc1 10.3%, CC(C)(C)/C(O)=C/c1nc2ccccc2oc1=O 29.2%, Cc1ccc(/C(O)=C/c2nc3cc(C)ccc3oc2=O)cc1 14.5%, COc1ccc(-c2nc(NC(=O)CSCCO)sc2C)cc1 22.1%, O=S1(=O)N=C(SCCO)c2ccccc21 -3.68%, O=C1C(O)=C(O)C(=O)c2ccccc21 5.58%, CCOc1ccc(NC(=S)N(CCN2CCOCC2)Cc2ccc3c(c2)CCCN3CC)cc1 18.7%, CCCc1cc2c(=O)c(-c3cscn3)c(C(=O)OCC)oc2cc1O 2.58%, CCOC(=O)c1[nH]nc(-c2c(O)cc(C)cc2O)c1-c1csc(C)n1 6.85%, CCOC(=O)c1oc2cc(O)c(CC)cc2c(=O)c1-c1cscn1 7.73%, CCCc1cc(-c2[nH]ncc2-c2ccc(C(=O)OCC)o2)c(O)cc1O 18.2%, CN(C)/C=C/C(=O)c1ccc(S(=O)c2ccccc2)cc1 (stereo not given) 12.1%, Cc1cc(/C=C2/NC(=S)NC2=O)c(C)n1-c1cccnc1 5.09%, Cc1cc(/C=C2/NC(=O)NC2=O)c(C)n1-c1ccncc1 6.66%, Cc1cc(/C=N\O)c(C)n1-c1ccncc1 7.77%, Cc1cc(/C=C2\NC(=S)NC2=O)c(C)n1-c1cccnc1 4.58%, COc1ccc2c(c1)CC/C(=C\c1ccc(OC)c(Cn3nc(C)cc3C)c1)C2=O 10.2%, CCCc1nc(-c2ccccc2)c(-c2ccc(OC)c(OC)c2)c(=O)[nH]1 3.66%, O=C(CSc1nnc(CNC(=O)c2cccs2)o1)NC1CCCC1 0.7%, Cc1ccc(C(=O)Cn2nnc(-c3ccccc3)n2)cc1 0.94%, O=C(CCS(=O)(=O)c1cccs1)Nc1ccc(C(=O)NC2CCN(Cc3ccccc3)CC2)cc1 16.1%, O=C(CSCc1c(Cl)cccc1Cl)Nc1ccccc1C(=O)N1CCOCC1 6.94%, CCOC(=O)c1sc(N)c(C(=O)Nc2ccccc2OC)c1C 25.6%, Cc1ccccc1-n1nnnc1SCC(=O)Nc1ccc(S(=O)(=O)N2CCCC2)cc1 -7.07%, Nc1ccc(-c2nc3ccc([N+](=O)[O-])cc3[nH]2)cc1 1.62%, COc1ccc2nc(-c3ccc(N)cc3)[nH]c2c1 25.1%, CC1CCN(C(=O)COC(=O)CSc2ccc(C(N)=O)cc2[N+](=O)[O-])CC1 18.6%, O=C1CCCN1CCCNC(=S)Nc1ccccc1 14.1%, O=C1CCCN1CCNC(=S)Nc1ccccc1 1.29%, COCCOC(=O)C1=C(C)NC(=O)NC1c1ccco1 (stereo not given) 13%, Cc1ccc(NC(=O)C(=O)C2C(=O)Nc3ccccc32)cc1 (stereo not given) 6.13%, O=C(Nc1ccc(F)cc1)C(=O)C1C(=O)Nc2ccccc21 (stereo not given) 16.2%, COc1ccc(CC(=O)NCC(=O)N/N=C/c2sccc2C)cc1 26.5%, Cc1ccc(S(=O)(=O)N2CCN(CC(=O)N/N=C\c3ccc(Cl)c([N+](=O)[O-])c3)CC2)cc1 19.6%, N#Cc1ccc(/C=N/NC(=S)Nc2ccc(S(=O)(=O)N3CCOCC3)cc2)cc1 15.2%, Cc1ccc(S(=O)(=O)N2CCN(CC(=O)N/N=C\c3ccncc3)CC2)cc1 22%, O=S(=O)(c1ccc(NC(=S)N/N=C/c2ccc(N3CCOCC3)cc2)cc1)N1CCOCC1 22.6%, CCCCN(C(=O)NC(=O)Nc1ccccc1C)S(C)(=O)=O 12%, COc1ccc(N2C(=O)CSC2c2cccc(F)c2)cc1 (stereo not given) 9.83%, CC1CC(C)(C)NC(=S)N1CCCC(=O)N1CCN(c2ccc(F)cc2)CC1 (stereo not given) 7.98%, CCOc1cc2c(cc1OCC)C(c1ccccc1OC)OC(=O)C2 (stereo not given) 2.26%, C(=N\Nc1nc2ccccc2[nH]1)/c1ccccc1 24.9%, COc1ccc(/C=N/Nc2nc3ccccc3[nH]2)cc1OC 26.4%, COc1cc(/C=N\Nc2nc3ccccc3[nH]2)cc(OC)c1OC 22.4%, COc1cc(/C=N\Nc2nc3ccccc3o2)cc(OC)c1OC 12.1%, Cc1ccc(/C=N/Nc2nc3ccccc3[nH]2)s1 18.3%, COc1ccc(/C=N/Nc2nc3ccccc3o2)cc1O 28.6%, COc1ccc(-c2noc(N3CCC(C(=O)NCCCN4CCCCC4)CC3)n2)cc1 11.4%, C/C(=N\NC(=O)c1c(Cl)c(C)nn1C)c1cccc(NC(=O)c2cccc(F)c2)c1 27.2%, O=C(Cc1ccccc1)NCC(=O)N/N=C/c1cccnc1 12.9%, O=C1Nc2ccc(S(=O)(=O)N3CCOCC3)c3cccc1c23 3.61%, CCOC(=O)C1=C(C)NC(=O)C(C(N)=O)C12CCCCC2 (stereo not given) 4.24%, CN(CCc1ccccn1)C(=O)CCC1CCCN(C(=O)CN2CCCCCC2)C1 (stereo not given) 16.4%, Cc1cccc(Nc2nc3c(S(=O)(=O)c4ccccc4)nnn3c3ccccc23)c1 8.95%, CCCN1C(=O)/C(=N\OCC(=O)NC23CC4CC(CC(C4)C2)C3)c2ccccc21 19.7%, COc1ccc(C2CC(=O)c3cnc(N4CCc5ccccc54)nc3C2)cc1OC (stereo not given) 6.12%, CCOC(=O)C(CC)n1nc(C)n2c(cc3sccc32)c1=O (stereo not given) 9.17%, Cc1cc(N)ccc1N1CCCC1 11.3%, Cc1cc(N)ccc1-n1c(C)ccc1C 15.8%, Cc1ccc(CNC(C)(C)CO)cc1 1.14%, Cc1nc(-c2ccccc2O)n(S(=O)(=O)N(C)C)n1 12.3%, CCN(C(=O)c1ccc(Cl)c([N+](=O)[O-])c1)c1ccccc1 4.72%, CCN(CC(=O)Nc1ccc(NC(C)=O)cc1)C(=O)c1ccc(NC2CC2)c([N+](=O)[O-])c1 9.29%, COCCNC(=O)C(=O)c1cc(C)n(-c2ccc([N+](=O)[O-])cc2)c1C 3.94%, CCN1C(=O)c2ccccc2Sc2ccc(C(=O)NCCCN3CCCCC3)cc21 10.1%, CCc1nnc(NC(=O)COc2ccc(N(C)S(=O)(=O)c3ccc(C)cc3)cc2)s1 4.23%
